For 4 compounds, AC50 and outcome results are on record in PubChem BioAssay (EPA / NIEHS).

Structures are written as SMILES. Active and inactive are the calls of the source. Rule for the calls: active = hit-call score of the fitted dose curve at least 0.9, where 1 is the maximum; inactive = score below 0.9.

Read-out in test [1]: Transforming growth factor beta 1 (TGFb1), TGFB1 (gene 7040)
Briefly: BSK_KF3CT_TGFb1: BioMAP Diversity Plus: KF3CT Assay for Transforming growth factor beta 1 (TGFb1) Biomarker Activity (AID 2283072). The following applies: primary human keratinocytes with fibroblasts; actives raise or lower the signal. Summed up: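 Read-out: ELISA for TGF-b1 in keratinocyte/foreskin fibroblast human skin co-culture, 24 h after dosing; bidirectional curve fit vs DMSO baseline; gain or loss of signal scored.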

Read-out in test [2]: Matrix Metallopeptidase 9 (MMP9), MMP9 (gene 4318)
Kind of test: BSK_KF3CT_MMP9: BioMAP Diversity Plus: KF3CT Assay for Matrix Metallopeptidase 9 (MMP9) Biomarker Activity (AID 2283074).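 For AC50: MMP9 protein level quantified by ELISA in the co-culture.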 The settings on record: primary human keratinocytes with fibroblasts; actives raise or lower the signal. A digest of the protocol: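 ELISA read-out of MMP-9 at 24 h post-dosing in a co-culture of human skin keratinocytes and foreskin fibroblasts. Gain or loss of signal was fitted in both directions against DMSO.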

Read-out in test [3]: CD40, CD40 (gene 958)
Briefly: BSK_LPS_CD40: BioMAP Diversity Plus: LPS Assay for CD40 Biomarker Activity (AID 2283076). The settings on record: primary human HUVEC with PBMC; actives raise or lower the signal. A digest of the protocol: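 HUVEC plus PBMC co-culture stimulated with LPS; CD40 quantified by ELISA 24 h after compound dosing. Fitting was bidirectional relative to DMSO. SRB staining of parallel cultures flagged overt cytotoxicity.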

Read-out in test [4]: E-selectin (Homo sapiens) (UniProt P16581)
Briefly: BSK_LPS_Eselectin: BioMAP Diversity Plus: LPS Assay for Eselectin Biomarker Activity (AID 2283077). The settings on record: primary human HUVEC with PBMC; actives raise or lower the signal. Summed up: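 Human umbilical vein endothelial cells co-cultured with PBMC under LPS stimulation; cell-surface E-selectin measured by ELISA 24 h after dosing. Change in either direction versus DMSO, with SRB total-protein staining in parallel cultures for cytotoxicity.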

A short description of test [5]: BSK_LPS_SRB: Viability Assessment in the BioMAP Diversity Plus: LPS Assay (AID 2283079).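 Note: total protein by sulforhodamine B absorbance as a cytotoxicity measure; measured one day after compound addition.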 The following applies: primary human HUVEC with PBMC. Summed up: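 Co-culture of human umbilical vein endothelial cells and PBMC, read 24 h after dosing. Total protein by 0.1% SRB staining after 10% TCA fixation, absorbance at 560 nm; bidirectional fit against DMSO.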
Read-out in test [6]: Interleukin-1 alpha (IL1a), IL1A (gene 3552)
Kind of test: BSK_LPS_IL1a: BioMAP Diversity Plus: LPS Assay for Interleukin-1 alpha (IL1a) Biomarker Activity (AID 2283080). The following applies: primary human HUVEC with PBMC; actives raise or lower the signal. Summed up:
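Human umbilical vein endothelial cells co-cultured with PBMC and stimulated with LPS; IL-1a measured by ELISA 24 h after dosing. Bidirectional fitting against DMSO; cytotoxicity checked by SRB staining in parallel cultures.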

Read-out in test [7]: Monocyte Chemoattractant Protein-1 (MCP1), CCL2 (gene 6347)
Kind of test: BSK_LPS_MCP1: BioMAP Diversity Plus: LPS Assay for Monocyte Chemoattractant Protein-1 (MCP1) Biomarker Activity (AID 2283081).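 For AC50: secreted MCP-1 protein quantified by ELISA in culture supernatant.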 The following applies: primary human HUVEC with PBMC; actives raise or lower the signal. A digest of the protocol: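 Human umbilical vein endothelial cells co-cultured with PBMC, LPS-stimulated; secreted MCP-1 measured by ELISA 24 h after compound addition. Bidirectional curve fitting against DMSO baseline; SRB total-protein staining in parallel cultures for cytotoxicity.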

A short description of test [8]: BSK_LPS_PGE2: BioMAP Diversity Plus: LPS Assay for Prostaglandin E2 (PGE2) Biomarker Activity (AID 2283082).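 For AC50: secreted prostaglandin E2 measured by ELISA in LPS-stimulated co-culture.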 The following applies: primary human HUVEC with PBMC; actives raise or lower the signal. Summed up: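 ELISA read-out of PGE2 from human umbilical vein endothelial cells co-cultured with peripheral blood mononuclear cells under LPS, 24 h post-dose. Gain or loss of signal scored relative to DMSO baseline.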

Read-out in test [9]: Macrophage colony-stimulating factor (MCSF), CSF1 (gene 1435)
Kind of test: BSK_LPS_MCSF: BioMAP Diversity Plus: LPS Assay for Macrophage colony-stimulating factor (MCSF) Biomarker Activity (AID 2283083). The following applies: primary human HUVEC with PBMC; actives raise or lower the signal. Summed up:
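HUVEC–PBMC co-culture, M-CSF measured by ELISA 24 h after chemical dosing. Fitted in both directions relative to DMSO as negative control; overt cytotoxicity assessed by SRB total-protein staining in parallel cultures.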

Read-out in test [10]: Tissue Factor, F3 (gene 2152)
Briefly: BSK_LPS_TissueFactor: BioMAP Diversity Plus: LPS Assay for Tissue Factor Biomarker Activity (AID 2283084). The following applies: primary human HUVEC with PBMC; actives raise or lower the signal. A digest of the protocol: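 Human umbilical vein endothelial cells co-cultured with PBMC were dosed with compound. Cell-surface CD142 was measured by ELISA 24 h later. Activity was fitted bidirectionally against DMSO, with SRB total-protein staining in parallel cultures for cytotoxicity.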

Read-out in test [11]: Vascular cell adhesion molecule 1 (VCAM1), VCAM1 (gene 7412)
Briefly: BSK_LPS_VCAM1: BioMAP Diversity Plus: LPS Assay for Vascular cell adhesion molecule 1 (VCAM1) Biomarker Activity (AID 2283086). The following applies: primary human HUVEC with PBMC; actives raise or lower the signal. Summed up:
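ELISA read-out of VCAM-1 at 24 h post-dosing in an LPS-driven HUVEC/PBMC primary human co-culture; gain or loss of signal fitted bidirectionally against DMSO baseline. Cytotoxicity tracked in parallel cultures by SRB total-protein staining.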

Read-out in test [12]: CD38, CD38 (gene 952)
Kind of test: BSK_SAg_CD38: BioMAP Diversity Plus: SAg Assay for CD38 Biomarker Activity (AID 2283087). The settings on record: primary human HUVEC with PBMC; actives raise or lower the signal. A digest of the protocol:
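Measures CD38 on a human endothelial/PBMC co-culture driven by SEB and TSST-1, 24 h after compound exposure, using ELISA with fluorescence detection; DMSO defines baseline for bidirectional curve fitting.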

Read-out in test [13]: CD40, CD40 (gene 958)
Briefly: BSK_SAg_CD40: BioMAP Diversity Plus: SAg Assay for CD40 Biomarker Activity (AID 2283088). The following applies: primary human HUVEC with PBMC; actives raise or lower the signal. Summed up:
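HUVEC plus PBMC co-culture, superantigen-activated, with CD40 read by ELISA 24 h after dosing. Curves fitted in both directions against DMSO. Overt cytotoxicity checked by parallel SRB total-protein staining.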

Read-out in test [14]: CD69, CD69 (gene 969)
Kind of test: BSK_SAg_CD69: BioMAP Diversity Plus: SAg Assay for CD69 Biomarker Activity (AID 2283089).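 For AC50: cell surface CD69 protein quantified by ELISA with fluorescence detection.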 The following applies: primary human HUVEC with PBMC; actives raise or lower the signal. A digest of the protocol:
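HUVEC co-cultured with PBMC were dosed with chemical, and CD69 was measured by ELISA with fluorescence read-out 24 h later. Bidirectional curve fitting used DMSO as negative control and activity baseline.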

Read-out in test [15]: Monocyte Chemoattractant Protein-1 (MCP1), CCL2 (gene 6347)
Kind of test: BSK_SAg_MCP1: BioMAP Diversity Plus: SAg Assay for Monocyte Chemoattractant Protein-1 (MCP1) Biomarker Activity (AID 2283090). The following applies: primary human HUVEC with PBMC; actives raise or lower the signal. A digest of the protocol:
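Values derive from bidirectional fitting of ELISA-measured MCP1 against DMSO controls. Readings were taken 24 h after dosing human vascular endothelial cells co-cultured with peripheral blood mononuclear cells under superantigen stimulation.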

Read-out in test [16]: E-selectin (Homo sapiens) (UniProt P16581)
Briefly: BSK_SAg_Eselectin: BioMAP Diversity Plus: SAg Assay for Eselectin Biomarker Activity (AID 2283091). The following applies: primary human HUVEC with PBMC; actives raise or lower the signal. A digest of the protocol:
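Human umbilical vein endothelial cells co-cultured with peripheral blood mononuclear cells, SAg system. E-selectin is measured by ELISA 24 h after dosing and fitted bidirectionally against DMSO. Cytotoxicity is checked by SRB staining of parallel cultures.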

Read-out in test [17]: Tumor necrosis factor (Homo sapiens) (UniProt P01375)
Briefly: BSK_LPS_TNFa: BioMAP Diversity Plus: LPS Assay for Tumour Necrosis Factor alpha (TNFa) Biomarker Activity (AID 2283085). The following applies: primary human HUVEC with PBMC; actives raise or lower the signal. Summed up: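 HUVEC/PBMC co-culture, LPS-stimulated; 24 h post-dose; TNFa by ELISA; gain or loss of signal fitted bidirectionally vs DMSO baseline.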

Sequence of E-selectin (Homo sapiens) (P16581 whole entry, looked up): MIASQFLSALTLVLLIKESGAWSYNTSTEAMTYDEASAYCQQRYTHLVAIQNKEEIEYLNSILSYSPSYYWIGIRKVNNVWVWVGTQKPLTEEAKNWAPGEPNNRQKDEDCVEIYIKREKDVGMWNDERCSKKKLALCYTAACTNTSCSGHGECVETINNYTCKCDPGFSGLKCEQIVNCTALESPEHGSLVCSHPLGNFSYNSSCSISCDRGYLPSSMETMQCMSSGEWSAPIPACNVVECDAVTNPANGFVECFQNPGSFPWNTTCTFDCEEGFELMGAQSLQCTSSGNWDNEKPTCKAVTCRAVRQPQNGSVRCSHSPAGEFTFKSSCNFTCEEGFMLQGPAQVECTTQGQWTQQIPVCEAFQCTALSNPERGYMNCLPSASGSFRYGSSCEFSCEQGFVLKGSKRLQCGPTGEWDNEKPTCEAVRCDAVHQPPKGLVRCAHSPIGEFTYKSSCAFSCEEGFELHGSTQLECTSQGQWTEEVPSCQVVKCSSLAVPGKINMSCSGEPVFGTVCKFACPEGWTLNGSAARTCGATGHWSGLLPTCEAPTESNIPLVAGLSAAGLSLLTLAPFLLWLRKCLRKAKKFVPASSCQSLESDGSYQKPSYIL
Sequence of Tumor necrosis factor (Homo sapiens) (P01375 whole entry, looked up): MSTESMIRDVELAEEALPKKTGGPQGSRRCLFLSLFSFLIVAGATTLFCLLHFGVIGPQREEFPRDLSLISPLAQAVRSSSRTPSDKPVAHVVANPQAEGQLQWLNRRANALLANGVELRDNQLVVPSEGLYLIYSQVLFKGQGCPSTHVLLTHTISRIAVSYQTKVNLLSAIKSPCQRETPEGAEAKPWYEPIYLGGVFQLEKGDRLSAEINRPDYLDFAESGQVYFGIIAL

What is called AC50 is the midpoint of the concentration-response curve, whichever way the signal moves. For the compound `CCCN(CCC)c1c([N+](=O)[O-])cc(C(F)(F)F)c(N)c1[N+](=O)[O-]`, the AC50 in [1] is 32.1 µM (active); in [2], 33.6 µM (active); in test [5], 13.8 µM (active); in test [9] it was 20 µM (active); in test [11] it was 30.7 µM (active); in [13], 28.9 µM (active). The AC50 in [15] was 31 µM (active); in test [16], 29.3 µM (active). In addition, the result in [3], in test [4], in test [6], in test [7], in test [8] and in test [10] was inactive. The result in [12] and in [14] was inactive.
Take `C=CCOC(Cn1ccnc1)c1ccc(Cl)cc1Cl` (centres undefined): the outcome in test [1], in test [2], in test [4], in test [5], in test [6] and in test [7] was inactive. Further, the outcome in test [9], in test [10], in [11], in test [12], in test [13] and in [14] was inactive. Moreover, in test [15], the outcome was inactive. Also, the AC50 in test [3] was 22.2 µM (active); in test [8] it was 0.27 µM (active); in [16], 32.9 µM (active).
In the case of `CCCCCCC(C)OC(=O)COc1nc(F)c(Cl)c(N)c1Cl` (centres undefined), the AC50 was 31.3 µM (active) in test [1]; 29.9 µM (active) in test [3]; 30.7 µM (active) in [4]; 38.4 µM (active) in test [5]; 31 µM (active) in test [7]; 20.3 µM (active) in test [8]. Moreover, the AC50 in test [9] was 29.8 µM (active); in [10] it was 35.9 µM (active); in test [11], 30.8 µM (active); in test [12], 30.7 µM (active); in test [13], 29.5 µM (active); in [14] it was 31 µM (active). Also, the values for the AC50 in test [15] and in test [16] were 29.8 µM (active) and 33 µM (active), respectively. The outcome in [2] was inactive.
For `O=C(O)C1(C(=O)Nc2ccc(Cl)cc2Cl)CC1`, the outcome in test [1], in [2], in test [3], in test [4], in [5] and in test [6] was inactive. For the same compound, the result in test [7], in [9], in test [10], in test [17], in [11] and in test [13] was inactive. Also, the result in [15] and in test [16] was inactive. For the same compound, the half-maximal activity concentration (AC50) was 7.72 µM (active) in test [8], 5.3 µM (active) in test [12] and 9.21 µM (active) in test [14].
